Calls of active or inactive are those of the source.

In test [1] the test system is PRMT1 (protein arginine N-methyltransferase 1). As to the kind of experiment: PRMT1 binders on small-molecule microarrays, primary screen, biochemical, small-molecule microarray, 635 nm fluorescence (AID 1088).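 Note: binding of Prmt1 protein to compounds spotted on small-molecule microarray slides.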 Conditions: small-molecule microarray binding, higher = more signal.
The nature of test [2]: yeast growth modulation, basal conditions, primary screen, YJM789 clinical isolate, OD600, 24 h (AID 1089).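 Note: growth of clinical yeast isolate S. cerevisiae YJM 789 seeded 1000 cells per well; test concentration not given here.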 Conditions: S. cerevisiae YJM789 growth, higher = more signal, called active from +8 up or from −8 down.
A short description of test [3]: fission yeast growth modulation, primary screen, strain 972, OD600, 24 h, no modulator (AID 1090).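 Note: basal condition with compound alone and no growth modifier present; test concentration not given here.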 Conditions: S. pombe 972 growth, higher = more signal, called active from +8 up or from −8 down.
A short description of test [4]: S. cerevisiae growth modulation with rapamycin, primary screen, strain BY4716, OD600, 96 h (AID 1091). Note: test concentration not given here. Conditions: higher = more signal, called active from +8 up or from −8 down.
Test [5] addresses Torsin-1A-interacting protein 2 (Homo sapiens) (UniProt Q8NFQ8). As to the kind of experiment: LULL1 binders on small-molecule microarray, primary screen, cell lysate, human LULL1 lysate, 635/667 nm fluorescence (AID 1092).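 Note: probe is lysate of COS7 cells overexpressing human LULL1; score merges per-feature 667 nm fluorescence with signal-to-noise.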 Conditions: hLULL1 lysate binding, 635 nm fluorescence, higher = more signal.
Test [6] in a line: E. coli growth modulation, two-sided OD650, primary screen, E. coli filamentation project, strain DRC41, 24 h (AID 1093).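 Note: MC1000 strain lacking acrAB efflux and sulA so SOS filamentation is blocked; test concentration not given here.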 Conditions: OD650, 24 h, higher = more signal, called active from +8 up or from −8 down.
Test [7] is described as follows: small-molecule microarray binders of probe aLefty2, primary screen, biochemical, biotinylated probe, 635/667 nm fluorescence (AID 1094).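 Note: score merges spot fluorescence near 667 nm with spot signal-to-noise ratio.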 Conditions: higher = more signal.
The test system of test [8] is Noggin (protein binding on small-molecule microarray). Briefly: Noggin binders on small-molecule microarray, primary screen, biochemical, 635/667 nm fluorescence (AID 1095).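 Note: score merges 667 nm feature fluorescence with signal to noise over triplicate slides.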 Conditions: 635 nm fluorescence, higher = more signal.
Test [9] addresses Neurogenic locus notch homolog protein 3 (Homo sapiens) (UniProt Q9UM47). Briefly: NOTCH3 binders on small-molecule microarray, primary screen, biochemical, 635/667 nm fluorescence (AID 1096). Conditions: NOTCH3 binding, 635 nm fluorescence, higher = more signal.
A short description of test [10]: small-molecule microarray binders of probe aEGFR, primary screen, biochemical, biotinylated probe, 635/667 nm fluorescence (AID 1097).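 Note: probe is a biotinylated anti-EGFR antibody binding compounds printed on slides; score combines fluorescence near 667 nm and signal to noise of each spot.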 Conditions: higher = more signal.

Chain of Neurogenic locus notch homolog protein 3 (Homo sapiens) (Q9UM47 whole entry, looked up): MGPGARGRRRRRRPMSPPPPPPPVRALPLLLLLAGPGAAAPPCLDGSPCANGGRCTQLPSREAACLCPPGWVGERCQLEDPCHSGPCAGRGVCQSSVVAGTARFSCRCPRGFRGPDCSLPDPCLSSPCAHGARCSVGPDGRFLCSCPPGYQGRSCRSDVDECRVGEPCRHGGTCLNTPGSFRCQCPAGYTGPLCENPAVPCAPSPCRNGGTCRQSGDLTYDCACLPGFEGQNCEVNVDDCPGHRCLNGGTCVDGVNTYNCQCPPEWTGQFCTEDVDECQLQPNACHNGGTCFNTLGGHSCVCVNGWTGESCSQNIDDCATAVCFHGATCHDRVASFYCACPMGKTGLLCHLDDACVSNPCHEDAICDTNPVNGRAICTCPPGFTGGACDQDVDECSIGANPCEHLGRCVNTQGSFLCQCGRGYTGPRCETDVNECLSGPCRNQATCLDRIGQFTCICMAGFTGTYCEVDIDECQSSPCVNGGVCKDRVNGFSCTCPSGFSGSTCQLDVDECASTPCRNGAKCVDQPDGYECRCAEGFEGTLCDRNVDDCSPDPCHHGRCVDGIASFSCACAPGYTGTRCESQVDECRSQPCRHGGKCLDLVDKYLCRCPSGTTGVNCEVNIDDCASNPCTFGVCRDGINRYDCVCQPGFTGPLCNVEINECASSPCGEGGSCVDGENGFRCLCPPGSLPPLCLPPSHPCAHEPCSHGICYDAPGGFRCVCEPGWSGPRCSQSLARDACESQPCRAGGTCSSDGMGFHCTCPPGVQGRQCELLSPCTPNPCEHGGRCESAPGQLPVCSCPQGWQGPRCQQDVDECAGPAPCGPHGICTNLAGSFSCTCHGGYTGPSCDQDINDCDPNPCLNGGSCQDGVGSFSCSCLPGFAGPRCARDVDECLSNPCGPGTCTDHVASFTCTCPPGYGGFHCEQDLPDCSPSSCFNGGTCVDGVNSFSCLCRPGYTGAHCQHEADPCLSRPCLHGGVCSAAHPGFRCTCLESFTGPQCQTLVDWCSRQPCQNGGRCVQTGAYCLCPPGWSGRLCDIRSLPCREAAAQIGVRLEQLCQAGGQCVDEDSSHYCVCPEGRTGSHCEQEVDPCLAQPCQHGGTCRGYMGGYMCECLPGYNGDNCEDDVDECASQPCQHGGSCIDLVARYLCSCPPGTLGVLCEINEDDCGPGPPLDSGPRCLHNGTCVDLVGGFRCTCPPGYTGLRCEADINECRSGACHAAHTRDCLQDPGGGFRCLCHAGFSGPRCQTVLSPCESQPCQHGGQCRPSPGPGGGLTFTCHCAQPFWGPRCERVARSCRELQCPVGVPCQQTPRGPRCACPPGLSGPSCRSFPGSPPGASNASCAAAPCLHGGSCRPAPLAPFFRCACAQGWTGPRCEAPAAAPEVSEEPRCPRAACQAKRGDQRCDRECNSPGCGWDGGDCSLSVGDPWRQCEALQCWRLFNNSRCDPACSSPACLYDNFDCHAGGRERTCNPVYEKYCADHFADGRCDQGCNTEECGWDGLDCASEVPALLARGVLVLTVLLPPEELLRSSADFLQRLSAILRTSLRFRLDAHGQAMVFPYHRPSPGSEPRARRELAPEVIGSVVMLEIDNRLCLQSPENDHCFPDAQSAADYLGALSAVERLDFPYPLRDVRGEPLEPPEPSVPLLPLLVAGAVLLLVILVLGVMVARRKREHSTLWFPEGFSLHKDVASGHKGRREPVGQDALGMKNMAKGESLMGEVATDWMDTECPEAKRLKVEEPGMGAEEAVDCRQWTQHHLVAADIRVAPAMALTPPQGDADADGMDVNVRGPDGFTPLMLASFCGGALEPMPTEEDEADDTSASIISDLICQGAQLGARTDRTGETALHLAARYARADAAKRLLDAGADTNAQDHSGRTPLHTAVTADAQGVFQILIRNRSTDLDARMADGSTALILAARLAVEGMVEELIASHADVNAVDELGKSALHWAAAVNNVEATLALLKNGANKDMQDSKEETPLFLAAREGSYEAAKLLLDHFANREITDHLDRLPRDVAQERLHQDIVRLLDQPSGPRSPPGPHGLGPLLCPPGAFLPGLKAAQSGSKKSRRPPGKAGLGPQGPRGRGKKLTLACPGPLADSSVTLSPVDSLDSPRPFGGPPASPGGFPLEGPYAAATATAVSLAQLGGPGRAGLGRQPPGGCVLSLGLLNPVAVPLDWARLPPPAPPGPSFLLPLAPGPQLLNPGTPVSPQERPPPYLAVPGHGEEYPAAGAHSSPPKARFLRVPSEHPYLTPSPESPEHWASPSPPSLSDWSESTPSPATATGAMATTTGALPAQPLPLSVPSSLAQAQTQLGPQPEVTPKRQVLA
Chain of Torsin-1A-interacting protein 2 (Homo sapiens) (Q8NFQ8 whole entry, looked up): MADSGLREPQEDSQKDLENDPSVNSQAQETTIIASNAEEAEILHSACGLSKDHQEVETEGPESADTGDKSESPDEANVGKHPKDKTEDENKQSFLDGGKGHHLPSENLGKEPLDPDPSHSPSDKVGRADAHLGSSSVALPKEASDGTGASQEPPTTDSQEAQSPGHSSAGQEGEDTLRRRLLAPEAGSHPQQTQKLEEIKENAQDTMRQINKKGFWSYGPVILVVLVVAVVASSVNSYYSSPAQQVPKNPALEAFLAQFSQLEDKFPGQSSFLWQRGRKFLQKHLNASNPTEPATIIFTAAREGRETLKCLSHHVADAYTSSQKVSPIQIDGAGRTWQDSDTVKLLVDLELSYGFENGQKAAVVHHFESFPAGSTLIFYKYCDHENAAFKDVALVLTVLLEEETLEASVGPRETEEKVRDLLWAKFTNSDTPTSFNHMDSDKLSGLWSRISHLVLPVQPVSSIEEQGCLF

With `C=CC[C@]12N=C(c3ccc(OCCCO)cc3)O[C@H]1c1ccccc1N(Cc1ccccc1)C2=O`, the composite z-score in [1] was 1.46; in [5] it was 1.04; in test [7], 0.331; in test [8], 0.313; in test [9], 0.483; in [10] it was -0.0692. For the same compound, the z-score was -0.523 (inactive) in test [2], -0.371 (inactive) in test [3], 1.89 (inactive) in test [4] and 0.508 (inactive) in test [6].

Take `CC(C)C(=C=CC[C@@H](O)c1ccccc1OCCO)CCO`: the composite z-score in [1] was 0.895; in test [5], -0.559; in test [7] it was -0.0998; in test [8] it was 0.315; in [9], 0.428; in test [10], -0.096. The z-score was -2.18 (inactive) in [2], -17.8 (active) in [3], -2.09 (inactive) in [4] and 0.364 (inactive) in [6].

For the compound `COc1cc(OC)c(C(O)C2C=CC3C(=O)NC(=O)C3N2Nc2ccc(Cl)cc2Cl)cc1Br` (stereo not given), the composite z-score in test [1] was 0.743; in [5], 3.34; in test [7], 0.277; in [8], -0.48; in test [9] it was 0.541; in test [10], 0.0009. The z-score was -18.8 (active) in test [2], 0.109 (inactive) in test [3], -0.55 (inactive) in [4] and -1.99 (inactive) in [6].

On to `C#CCN(CC1=CCCCC1)[C@H](c1ccccc1Br)[C@@H](O)Cc1ccccc1`, for which the composite z-score in test [1] is 0.249; in test [5], 1.04; in test [7], -0.0724; in test [8], -0.51; in test [9] it was -0.721; in [10], -0.356. Moreover, the z-score in [2] is 0.119 (inactive); in [3], -4.79 (inactive); in [4] it was -0.655 (inactive); in [6], 1.79 (inactive).

For the compound `O=C(NCc1ccccc1)[C@@]1(CCS(=O)(=O)c2ccccc2)N=C(c2ccc(OCCCO)cc2)O[C@H]1c1ccccc1`, the composite z-score in test [1] came out at 1.56; in test [5], 3.56; in test [7], 0.215; in test [8], 0.878; in [9], 1.06; in [10] it was 0.116. Further, the z-score in [2] is 1.72 (inactive); in test [3] it was -0.129 (inactive); in test [4], 34.4 (active); in [6] it was 0.988 (inactive).

Turning to `NCCCCCNC(=O)[C@@H]1C[C@@H]2C(=O)NCC(=O)N2[C@@H]1c1ccc(O)cc1`, the composite z-score in test [1] was 1.53; in test [5], 2.51; in test [7], -0.145; in [8] it was 1.37; in test [9] it was 0.892; in test [10], -0.192. Further, the z-score in [2] is -0.491 (inactive); in test [3] it was -0.723 (inactive); in test [4], 0.124 (inactive); in test [6] it was -0.031 (inactive).

On to `COC(=O)[C@@]1(Cc2ccccc2)[C@H]2c3cc(C(=O)N(C)C)n(CCSCCO)c3C[C@H]2CN1C(=O)c1ccccc1`, for which the composite z-score in test [1] was -0.0249; in test [5], 3.09; in [7], 0.172; in test [8], -0.411; in test [9], -0.0488; in test [10] it was 0.0239. The z-score in test [2] is -0.177 (inactive); in [3], 0.536 (inactive); in test [4], -0.694 (inactive); in test [6], -0.842 (inactive).

For the compound `C=CCOC(=O)[C@H]1[C@@H]2C(=O)O[C@@H](c3ccccc3)[C@@H](c3ccccc3)N2[C@@H](c2ccc(OCCOC(=O)[C@@H]3C[C@@H]4C(=O)N[C@@H](CCCC[N+](C)(C)C)C(=O)N4[C@@H]3c3ccc(O)cc3)cc2)[C@]12C(=O)Nc1ccccc12`, the composite z-score is 1.55 in test [1]; 2.84 in test [5]; 0.236 in [7]; 1.64 in [8]; 1.12 in test [9]; -0.0663 in test [10]. In addition, the z-score is -1.27 (inactive) in test [2], -3.66 (inactive) in test [3], -1.02 (inactive) in test [4] and 0.155 (inactive) in test [6].

In the case of `COC(=O)C=C(CC(O)c1cccc(Cl)c1)OC` (stereo not given), the composite z-score is 0.0922 in test [1]; 2.4 in [5]; 1.06 in test [7]; -0.309 in test [8]; -0.547 in test [9]; 0.115 in test [10]. For the same compound, the z-score is -4.19 (inactive) in test [2], -10.8 (active) in [3], -1.02 (inactive) in [4] and 0.0753 (inactive) in test [6].

Consider `C=CCN1C(=O)[C@]2(O[C@H](CCO)[C@@H]([Si](C)(C)c3ccc(OC)cc3)[C@@H]2C)c2cc(N3CCCCC3=O)ccc21`, for which the composite z-score in test [1] was 1.54; in [5], 2.37; in test [7], -0.106; in [8], 1.06; in test [9], 1.14; in test [10], 0.048. Further, the z-score in test [2] is -0.242 (inactive); in [3] it was 0.413 (inactive); in test [4], 2.23 (inactive); in [6], 1.27 (inactive).

With `OC([C@@H]1CC(c2ccccc2)=NO1)[C@H]1CC(c2ccccc2)=NO1` (stereo not given in full), the composite z-score in test [1] is -0.629; in test [5] it was 0.299; in [7] it was -0.0748; in test [8], 0.281; in test [9] it was -0.158; in [10], 0.0655. Further, the z-score in test [2] is 0.784 (inactive); in [3] it was -0.786 (inactive); in [4], 1.55 (inactive); in test [6], 2.52 (inactive).

In the case of `CC(=O)NCCCC[C@@H]1NC(=O)[C@@H]2C[C@H](C(=O)NCCCCN(C)C)[C@H](c3cccc(OCCO)c3)N2C1=O`, the composite z-score was 0.558 in [1]; 1.51 in [5]; -0.0124 in [7]; -0.104 in test [8]; 0.465 in test [9]; -0.127 in [10]. In addition, the z-score in test [2] is -0.546 (inactive); in test [3] it was 0.595 (inactive); in [4], -0.789 (inactive); in test [6], 0.187 (inactive).
